High-throughput results deposited in PubChem by The Scripps Research Institute Molecular Screening Center.
An excerpt weighted towards active compounds, which were near 3.4% of everything screened.
FBW7 activator – human FBW7 E3 ligase activation, primary screen. normalized activity (activation), % at 26.1 µM. 0.13% of 650,000 active. AlphaScreen FBW7–phospho-cyclin E peptide binding, activator screen. Q969H0; in the data active = normalized activity above about 1.9%;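 also: purified mutant Fbw7 with reduced substrate affinity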
GPR151 activ – activates the human receptor GPR151. activation, % at 11.2 µM. PathHunter beta-arrestin GPR151 cells, luminescence. AID 1508602. 1% of 650,000 active; in the data active = activation above about 4.9%
Target sequence (Q8TDV0 whole entry, looked up): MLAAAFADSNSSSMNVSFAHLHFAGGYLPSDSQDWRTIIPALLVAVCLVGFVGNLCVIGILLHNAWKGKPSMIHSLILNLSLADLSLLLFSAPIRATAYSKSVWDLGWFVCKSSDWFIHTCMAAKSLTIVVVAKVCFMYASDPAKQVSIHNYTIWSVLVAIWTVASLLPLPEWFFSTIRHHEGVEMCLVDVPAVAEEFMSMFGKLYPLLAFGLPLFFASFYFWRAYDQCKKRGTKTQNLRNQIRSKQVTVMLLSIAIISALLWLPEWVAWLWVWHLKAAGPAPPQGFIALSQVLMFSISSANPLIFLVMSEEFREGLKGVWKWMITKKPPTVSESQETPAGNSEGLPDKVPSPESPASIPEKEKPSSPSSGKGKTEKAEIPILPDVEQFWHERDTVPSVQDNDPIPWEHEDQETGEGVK
TEAD-YAP inh – TEAD-YAP interaction inhibition. AID 1259422. 1.4% of 640,000 active. HEK-TIYL cells, TEAD-Gal4/YAP UAS-luciferase luminescence. inhibition, % at 9.12 µM; in the data active = inhibition above about 32%
MITF primary – human MITF inhibition, primary screen. inhibition, % at 2.6 µM. O75030. AlphaScreen MITF homodimerization, bead proximity signal. AID 1259374. 0.91% of 650,000 active; in the data active = inhibition above about 50%
Numbers stand for hits.

Screening NC(=O)CSc1nc(-c2ccc(F)cc2)cc(C(F)(F)F)n1 returned FBW7 activator inactive, GPR151 activ inactive, TEAD-YAP inh inactive and MITF primary inactive.
Screening Nc1ccc2nc(NC(=O)C3CCCCC3)sc2c1 returned FBW7 activator inactive, GPR151 activ inactive, TEAD-YAP inh inactive and MITF primary inactive.
Screening CNC(=O)c1ccccc1Nc1ccnc(Nc2ccccn2)c1 returned FBW7 activator inactive, GPR151 activ inactive, TEAD-YAP inh 76 and MITF primary inactive.
For COc1ccc(/C=C2\SC(=Nc3ccc(O)cc3)NC2=O)cc1 the results were FBW7 activator inactive, GPR151 activ inactive, TEAD-YAP inh inactive and MITF primary inactive.
Screening CCc1cc(NC2CCS(=O)(=O)C2)n2c(nc3ccccc32)c1C#N (stereo not drawn) returned FBW7 activator inactive, GPR151 activ inactive, TEAD-YAP inh inactive and MITF primary inactive.
Cn1c2ccccc2n2c(=O)c3nc4ccccc4nc3c(C#N)c12 was read as FBW7 activator inactive, GPR151 activ inactive, TEAD-YAP inh inactive and MITF primary inactive.
Screening Cc1cccc(Nc2nc(-c3ccc(O)c(O)c3)cs2)c1 returned FBW7 activator inactive, GPR151 activ inactive, TEAD-YAP inh inactive and MITF primary inactive.
`CCOC(=O)c1c(N)sc(C(=O)Nc2cccc(Cl)c2)c1C` gave FBW7 activator inactive, GPR151 activ inactive, TEAD-YAP inh 50 and MITF primary inactive.
For Oc1cccc2ccc(/C=C/c3cc4c(cc3Cl)OCO4)nc12 the results were FBW7 activator inactive, GPR151 activ inactive, TEAD-YAP inh 68 and MITF primary inactive.
Screening COc1cccc(NC(=O)Cn2cc(C(C)=O)c3ccccc32)c1 returned FBW7 activator inactive, GPR151 activ inactive, TEAD-YAP inh 48 and MITF primary inactive.
`CCOC(=O)CN1c2ccccc2NC1C(C#N)c1ccc(OC)cc1` (stereo not drawn) gave FBW7 activator inactive, GPR151 activ inactive, TEAD-YAP inh 36 and MITF primary inactive.
CC1CN(CC(=O)NCc2nc(-c3ccccc3)n[nH]2)Cc2ccccc2O1 (stereo not drawn) was read as FBW7 activator inactive, GPR151 activ inactive, TEAD-YAP inh inactive and MITF primary inactive.
For O=C(CN1CCCC1)NC1CCCc2c1cnn2-c1ccc(F)cc1 (stereo not drawn) the results were FBW7 activator inactive, GPR151 activ inactive, TEAD-YAP inh inactive and MITF primary inactive.
For COc1cc(Nc2ncc(C)c(NCc3cccnc3)n2)cc(OC)c1OC the results were FBW7 activator inactive, GPR151 activ inactive, TEAD-YAP inh inactive and MITF primary inactive.
`CC(=O)N1CCc2cc(Br)cc(S(=O)(=O)Nc3cccc(C(F)(F)F)c3)c21` gave FBW7 activator inactive, GPR151 activ inactive, TEAD-YAP inh inactive and MITF primary inactive.
For CCC(Sc1nc2ncccc2[nH]1)C(=O)N1CCCC1 (stereo not drawn) the results were FBW7 activator inactive, GPR151 activ inactive, TEAD-YAP inh inactive and MITF primary inactive.
`COCc1c(C(=O)N/N=C/c2cccc(OC)c2O)nnn1-c1nonc1N` gave FBW7 activator inactive, GPR151 activ inactive, TEAD-YAP inh 73 and MITF primary 61.
Screening Oc1ccc(Nc2nccn3c(-c4cccc(F)c4)cnc23)cc1 returned FBW7 activator inactive, GPR151 activ inactive, TEAD-YAP inh 65.1 and MITF primary inactive.
`CC(=O)Nc1ccc(C(=O)CSc2nnc3scc(-c4ccc(F)cc4)n23)cc1` gave FBW7 activator inactive, GPR151 activ inactive, TEAD-YAP inh inactive and MITF primary inactive.
Screening CSc1nnc(SCc2nc3ccccc3[nH]2)s1 returned FBW7 activator inactive, GPR151 activ inactive, TEAD-YAP inh inactive and MITF primary inactive.
`COC(=O)c1c(NC(=S)N2CCN(C(=O)C3CCCO3)CC2)sc2c1CCC2` (stereo not drawn) gave FBW7 activator inactive, GPR151 activ inactive, TEAD-YAP inh inactive and MITF primary inactive.
For COc1ccc(CNC(=O)C2CCN(CC(C)c3ccccc3)CC2)cc1 (stereo not drawn) the results were FBW7 activator inactive, GPR151 activ inactive, TEAD-YAP inh inactive and MITF primary inactive.
Oc1ccc(Br)cc1CN1CCN(Cc2cccnc2)CC1 was read as FBW7 activator inactive, GPR151 activ inactive, TEAD-YAP inh inactive and MITF primary 66.7.
Screening CCOc1ccc(N(CCC#N)C(=O)CCl)cc1 returned FBW7 activator inactive, GPR151 activ inactive, TEAD-YAP inh 46 and MITF primary inactive.
O=C(Nc1ccc(F)cc1F)C1CC1c1ccccc1 (stereo not drawn) was read as FBW7 activator inactive, GPR151 activ inactive, TEAD-YAP inh inactive and MITF primary inactive.
Screening C(=N\Nc1nn[nH]n1)/c1ccc(N2CCOCC2)cc1 returned FBW7 activator inactive, GPR151 activ inactive, TEAD-YAP inh inactive and MITF primary 58.
For CCOC(=O)c1sc(NC(=O)COC(=O)c2c3c(nc4ccccc24)CCC3)nc1C the results were FBW7 activator inactive, GPR151 activ inactive, TEAD-YAP inh inactive and MITF primary inactive.
For CCOC(=O)CNC(=O)c1sc2nc(C)nc(N(C)c3ccc(C(C)C)cc3)c2c1C the results were FBW7 activator 2.3, GPR151 activ inactive, TEAD-YAP inh inactive and MITF primary inactive.
Screening O=C(NNc1ccc(C(F)(F)F)cc1[N+](=O)[O-])C(F)(F)F returned FBW7 activator 2.5, GPR151 activ inactive, TEAD-YAP inh inactive and MITF primary inactive.
For C/C(=N\NC(=O)c1n[nH]c2c1CCC2)C1CC1 the results were FBW7 activator inactive, GPR151 activ inactive, TEAD-YAP inh 52 and MITF primary inactive.
For O=C(N1CCOCC1)N1CCN(S(=O)(=O)N2CCCC2)CC1 the results were FBW7 activator inactive, GPR151 activ inactive, TEAD-YAP inh inactive and MITF primary inactive.
CNC(=O)c1ncccc1Nc1cc(Nc2ccc(C(=O)N(C)C)cn2)ncc1C(F)(F)F was read as FBW7 activator inactive, GPR151 activ inactive, TEAD-YAP inh 72 and MITF primary inactive.
For CCOC(=O)N1CCN(CCC(=O)Nc2cc(C)ccc2OC)CC1 the results were FBW7 activator inactive, GPR151 activ inactive, TEAD-YAP inh inactive and MITF primary inactive.
`Cc1ccccc1Nc1c(C)c(C)nc2ncnn12` gave FBW7 activator inactive, GPR151 activ inactive, TEAD-YAP inh inactive and MITF primary inactive.
Screening Brc1cnc(NC2CCN(Cc3ccccc3)CC2)nc1 returned FBW7 activator inactive, GPR151 activ inactive, TEAD-YAP inh 44.4 and MITF primary inactive.
`Cc1ccc(-c2noc(N=O)c2NO)cc1` gave FBW7 activator inactive, GPR151 activ inactive, TEAD-YAP inh 36.3 and MITF primary inactive.
COc1cccc(C2Nc3ccc(C(=O)O)cc3C3C=CCC32)c1 (stereo not drawn) was read as FBW7 activator inactive, GPR151 activ inactive, TEAD-YAP inh inactive and MITF primary 65.3.
